Assay results taken from PubChem BioAssay (NCATS).
Results filed as inconclusive are left out. Activity calls are given as the source filed them. Unless noted, the call rests on the fitted dose curve; in most records, active means well fitted curve in the direction sought with a large enough effect; inconclusive means small, poorly fitted or top-dose-only effect, or another doubt; inactive means no such curve, though single readings can be large; an effect the other way counts as inactive or inconclusive.

Assays:
[1] = target: DNA repair nuclease/redox regulator APEX1 (Homo sapiens) (UniProt P27695); assay: qHTS Validation Assay for Inhibitors of the Human Apurinic/apyrimidinic Endonuclease 1 (APE1) (AID 1705;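 further: TAMRA fluorescence gain over two minutes as APE1 cuts a quenched THF abasic duplex; series mostly up to about 57 µM; on the % scale 0 is the no-effect control and ±100 the full control effect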)
Outline: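 Endonuclease activity of human APE1 is followed as dequenching when the enzyme incises a tetrahydrofuran abasic site in a short duplex labelled 5'-TAMRA/3'-BHQ-2 (50 nM final), after 15 min enzyme–compound preincubation at room temperature.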

[2] = Counterscreen for APE1 Inhibitors: Fluorescent Dye Displacement Validation Assay (AID 1707);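 further: plate controls were ThO with dsDNA and no compound for no effect and ThO without dsDNA for full effect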
Outline: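 Counterscreen flags promiscuous DNA binders: compounds displacing ThO from duplex DNA (abasic THF site, 50 nM) reduce 540 nm emission (480 nm excitation). ThO 250 nM final; Tris-HCl pH 7.5 with NaCl, MgCl2 and Tween-20.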

[3] = target: Endonuclease 4 (Escherichia coli (strain K12)) (UniProt P0A6C1); assay: Counterscreen for APE1 Inhibitors: qHTS Validation Assay for Inhibitors of Endonuclease IV (AID 1708); further: on the % scale 0 is the no-effect control and ±100 the full control effect
Outline: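 Measured as reaction progress, the fluorescence gain between first and third kinetic reads after adding 50 nM TAMRA/BHQ-2 THF duplex to 2 nM enzyme preincubated 15 min with compound; 2 mM MgCl2, pH 7.5.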

[4] = qHTS for differential inhibitors of proliferation of Plasmodium falciparum line 7G8 (AID 1815);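 further: parasite growth measured after three days of incubation; plate controls were vehicle wells for no effect and reference inhibitor wells for full effect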
[5] = qHTS for differential inhibitors of proliferation of Plasmodium falciparum line 3D7 (AID 1876);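 further: parasite growth measured after three days of culture; 0% = vehicle wells and -100% = reference inhibitor wells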
[6] = qHTS for differential inhibitors of proliferation of Plasmodium falciparum line Dd2 (AID 1882); conditions: Potency: Plasmodium falciparum Dd2 proliferation inhibition;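 further: series mostly up to about 29 µM; compound exposure of 72 h on infected erythrocytes; plate controls were DMSO vehicle for no effect and 0.29 µM artemisinin for full effect; nearly all actives have a fitted effect of over 65% in size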
Outline: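 RBC culture, 0.3% parasitemia / 2.5% Hct final; cpd added by pin tool in DMSO; 72 h, 37 C, 5% CO2; lysis buffer + SYBR Green I, o/n RT dark; FI 485/535; norm. to artemisinin 0.29 uM and DMSO.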

[7] = target: Ferritin light chain (Equus caballus) (UniProt P02791); assay: qHTS Validation Assay for Identification of Novel General Anesthetics (AID 2323); further: series mostly up to about 77 µM; on the % scale 0 is the no-effect control and ±100 the full control effect
Outline: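 Apoferritin from horse spleen (10 uM) was mixed with 1-aminoanthracene at 50% saturation in PBS, then compounds were added. After 10 min at room temperature, fluorescence was read (ex 380 nm, em 535 nm) and normalized to free-probe and complex controls.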

[8] = target: ATP-dependent DNA helicase Q1 (Homo sapiens) (UniProt P46063); assay: qHTS Validation Assay for Inhibitors of RecQ-Like Dna Helicase 1 (RECQ1) (AID 2353);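 further: plate controls were DMSO vehicle for no effect and enzyme-free control for full effect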
Outline: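 RECQ1T1 50 nM; forked duplex (20 bp + 30-nt ss tails) 200 nM, ATP 2 mM final; pH 8.0, 2 mM MgCl2, 2.5 ug/ml poly(dI-dC); 15 min compound preincubation; discontinuous kinetic read over 2 h at RT.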

[9] = target: RecQ-like DNA helicase BLM (Homo sapiens) (UniProt P54132); assay: qHTS Validation Assay for Inhibitors of Bloom's syndrome helicase (BLM) (AID 2364);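 further: plate controls were DMSO vehicle for no effect and enzyme-free control for full effect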
Outline: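 BLM 50 nM in 25 mM Tris-HCl pH 8.0, 5 mM NaCl, 2 mM MgCl2, 1 mM DTT, 0.01% Tween-20, 2.5 ug/ml poly(dI-dC); 15 min cpd preinc, RT. Start: 200 nM forked DNA + 2 mM ATP (final). TAMRA read, 2 reads 2 h apart.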

[10] = Validation screen for inhibitors of Lassa infection (AID 463096; calls by dose curve; further: on the % scale 0 is the no-effect control and ±100 the full control effect)
[11] = Quantitative high throughput screen for delayed death inhibitors of the malarial parasite plastid, 96 hour incubation (AID 488745);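 further: luciferase-expressing P. falciparum in erythrocytes at 2% hematocrit and 0.1% parasitemia; series mostly up to about 29 µM; on the % scale 0 is the no-effect control and ±100 the full control effect; nearly all actives have a fitted effect of over 70% in size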
Outline: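 Luciferase-expressing P. falciparum, infected RBCs 2% Hct/0.1% parasitemia (final); 96 h cpd exposure, 37 C, 5% CO2; RPMI 1640 + 0.5% Albumax, bicarbonate, gentamycin. Readout: luminescence loss = growth inhibition.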

[12] = Quantitative high throughput screen for delayed death inhibitors of the malarial parasite plastid, 48 hour incubation (AID 488752); further: on the % scale 0 is the no-effect control and ±100 the full control effect; nearly all actives have a fitted effect of over 65% in size
Outline: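 Luciferase-expressing P. falciparum in RBCs, 2% Hct, 0.1% parasitemia final; RPMI 1640 + 0.5% Albumax; 48 h, 37 C, 5% CO2; luminescence readout, signal drop = growth inhibition.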

[13] = target: M-phase phosphoprotein 8 (Homo sapiens) (UniProt Q99549); assay: qHTS Validation Assay for Inhibitors for MPP8 Chromodomain Interactions with Methylated Histone Tails (AID 488949);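 further: AlphaScreen signal from MPP8 chromodomain bound to biotinylated H3K9me3 peptide; top concentration of the series differs between compounds; on the % scale 0 is the no-effect control and ±100 the full control effect; nearly all actives have a fitted effect of over 55% in size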
Outline: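 Disruption of the preformed MPP8–trimethyl-H3K9 peptide complex (both 50 nM, 30 min, RT) is measured after 30 min compound exposure, using AlphaScreen proximity beads; aurintricarboxylic acid titration serves as plate control.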

[14] = target: Transient receptor potential cation channel subfamily V member 1 (Homo sapiens) (UniProt Q8NER1); assay: HTS Assay for Compounds that Act as Enhancers of the Vanilloid Receptor 1 (AID 488979); further: 0% is about no effect
Outline: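 TRPV1-expressing cells loaded with Fluo-8 calcium dye; compounds added and calcium influx read kinetically for 3 min (agonist phase), then capsaicin at EC20 added and read 2 min more for enhancement. Fluorescence ex 480/em 520 nm.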

[15] = target: Thyrotropin receptor (Homo sapiens) (UniProt P16473); assay: qHTS Assay for Antagonists of the Thyroid Stimulating Hormone Receptor (AID 488980); further: series mostly up to about 58 µM; 0% is about no effect
Outline: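 Cells expressing human TSHR (HEK293) are dispensed in HBSS/HEPES containing 70 uM RO 20-1724, compound is added, then TSH at EC80 (4 nM final). Antibody in lysis buffer follows, 30 minutes at room temperature before HTRF detection.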

[16] = target: Galactokinase (Homo sapiens) (UniProt P51570); assay: qHTS Validation Assay for Inhibitors of Human Galactokinase (GALK) (AID 493189); further: 0% is about no effect
Outline: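 Compounds were pin-transferred into ATP buffer, then GALK-galactose mix was added (final 5 nM enzyme, 100 uM galactose, 35 uM ATP). After 1 h at room temperature, remaining ATP was measured luminescently.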

[17] = Validation screen for small molecules that induce DNA re-replication in SW480 colon adenocarcinoma cells (AID 504364); further: 0% is about no effect
Outline: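 Read-out: total Hoechst intensity of nuclei by fluorescence scanning imager; hits raise the fraction of nuclei with elevated DNA content. Cells received compound for 48 hr at 37 C before a 40 min stain.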

[18] = target: Glucocorticoid receptor (Homo sapiens) (UniProt P04150); assay: qHTS assay for small molecule agonists of glucocorticoid receptor signaling (AID 588532; active means well fitted curve in the direction sought with a large enough effect in the signal ratio, with a control signal flat; the % refers to the signal ratio;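 further: 100% = dexamethasone at 0.1 µM and 0% = DMSO only wells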); conditions: HeLa MMTV-bla, beta-lactamase ratio, agonist, 18 h; stronger effect = higher value; percent of dexamethasone control, DMSO zero
Outline: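 MMTV-bla HeLa, beta-lactamase reporter; medium with 1% charcoal/dextran-stripped FBS; cpds up to 92 uM, 18 h, 37 C; CCF4 readout 460/530 nm; Hill fit → EC50, efficacy vs 0.1 uM dexamethasone = 100%.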

[19] = target: Peroxisome proliferator-activated receptor delta (Homo sapiens) (UniProt Q03181); assay: qHTS assay for small molecule agonists of peroxisome proliferator-activated receptor delta signaling (AID 588534; calls by dose curve;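 further: 0% = DMSO basal wells and 100% = positive control agonist at 10 µM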)
Outline: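 Titration series tested in agonist mode on beta-lactamase reporter cells; 18 hrs at 37 C after a 5 hr pre-incubation. Readout: CCF4 fluorescence, 2 hrs RT. Hill equation gives EC50 and maximal response.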

[20] = qHTS assay for small molecule antagonists of peroxisome proliferator-activated receptor delta signaling (AID 588535; active means well fitted inhibition curve with a large enough effect in the signal ratio, with a control signal flat, not every such curve was filed as active; the % refers to the signal ratio;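 on max response: cells co-treated with a PPAR-delta agonist as stimulator during compound exposure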); conditions: HEK293T PPARd-UAS-bla, beta-lactamase FRET ratio, 18 h; 460 nm channel
Outline: (§1)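 Compounds tested in titration on PPAR-delta-UAS-bla HEK293T cells grown in charcoal/dextran-stripped serum (2%); beta-lactamase activity read via CCF4 emission at 460 and 530 nm.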

[21] = target: Peroxisome proliferator-activated receptor delta (Homo sapiens) (UniProt Q03181); assay: as above
Outline: as §1

[22] = target: Vitamin D3 receptor (Homo sapiens) (UniProt P11473); assay: qHTS assay for small molecule antagonists of vitamin D receptor signaling (AID 588541; calls by dose curve)
Outline: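 VDR-UAS-bla HEK293T cells (2000/well, 2% charcoal-stripped FBS) were treated with titrated compounds plus 1-alpha,25-dihydroxyvitamin D3 (50 nM or 3 nM final) for 16 h at 37 C. CCF4 beta-lactamase fluorescence was read; Hill fits gave IC50.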

[23] = target: Vitamin D3 receptor (Homo sapiens) (UniProt P11473); assay: qHTS assay for small molecule agonists of vitamin D receptor signaling (AID 588543; calls by dose curve;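 further: 0% = DMSO basal and 100% = reference agonist control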)
Outline: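 qHTS in agonist mode: compound titrations stimulate a VDR-driven β-lactamase reporter in HEK293T cells over 16 h at 37 °C. Response normalized to 50 nM 1α,25-dihydroxyvitamin D3 = 100%, DMSO = 0%; Hill fitting gives EC50 and maximal response.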

[24] = target: Thyroid hormone receptor beta (Homo sapiens) (UniProt P10828); assay: qHTS assay for small molecule agonists of thyroid hormone receptor beta signaling (AID 588545; calls by dose curve)
Outline: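 Cells (2500/well) were seeded, incubated 4 hrs at 37 C, dosed with a compound series, incubated 18 hrs, loaded with CCF4 dye for 2 hrs at RT, then read for fluorescence. Data were scaled between DMSO (0%) and 10 nM T3 (100%).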

[25] = qHTS assay for small molecule antagonists of retinoid X receptor alpha signaling (AID 588546; active means well fitted inhibition curve with a large enough effect in the signal ratio, with a control signal flat, not every such curve was filed as active; the % refers to the signal ratio); conditions: HEK293T RXRa-UAS-bla, beta-lactamase ratio, antagonist mode; measured here: W530 green channel, cytotoxicity proxy
Outline: (§2)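 Beta-lactamase reporter inhibition, read as CCF4 fluorescence ratio (ex 405, em 460/530 nm) after 2 h at RT. HEK293T UAS-bla cells, 2500/well, were stimulated with 9-cis-RA at 500 or 100 nM final alongside test compound for 18 h at 37 C.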

[26] = target: Retinoic acid receptor RXR-alpha (Homo sapiens) (UniProt P19793); assay: as above; conditions: HEK293T RXRa-UAS-bla, beta-lactamase ratio, antagonist mode
Outline: as §2

[27] = target: Thyroid hormone receptor beta (Homo sapiens) (UniProt P10828); assay: qHTS assay for small molecule antagonists of thyroid hormone receptor beta signaling (AID 588547; active means well fitted inhibition curve with a large enough effect in the signal ratio, with a control signal flat, not every such curve was filed as active; the % refers to the signal ratio); conditions: TR-UAS-bla HEK293, beta-lactamase ratio, antagonist mode, 18 h
Outline: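 TR-UAS-bla GripTite HEK293 cells in 2% charcoal/dextran FBS medium were preincubated 4 h at 37 C, given compound (0.59 nM to 92 uM) plus 0.4 nM T3 (final) for 18 h, then CCF4 for 2 h at RT; Hill fit gave IC50.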

[28] = qHTS assay for small molecule agonists of the antioxidant response element (ARE) signaling pathway (AID 651741; active means well fitted activation curve with a large enough effect in the signal ratio; the % refers to the signal ratio; further: potency means the concentration at half of the fitted maximal effect)
Outline: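 Beta-lactamase reporter expression driven by the antioxidant response element in HepG2 cells was detected by fluorescence with LiveBLAzer B/G FRET substrate (2 h, room temperature) following 16 h compound treatment at 37 C.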

[29] = qHTS assay for small molecule activators of the p53 signaling pathway (AID 651743; active means well fitted activation curve with a large enough effect in the signal ratio, not every such curve was filed as active; the % refers to the signal ratio; further: series mostly up to about 92 µM; % of control where 0% means no effect); conditions: HCT-116 p53RE-bla, beta-lactamase FRET ratio, 16 h; activation: stronger effect = higher value
Outline: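 Here HCT-116 cells with an integrated p53-responsive beta-lactamase gene were incubated with compounds (16 hours, 37 C) after a 5-hour plating period; beta-lactamase activity was detected as fluorescence intensity via B/G FRET substrate.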

[30] = target: Peroxisome proliferator-activated receptor alpha (Homo sapiens) (UniProt Q07869); assay: qHTS assay for small molecule agonists of the peroxisome proliferator-activated receptor alpha (PPARalpha) signaling pathway (AID 651778); conditions: PathHunter PPARalpha complementation, chemiluminescence, 6 h; stronger effect = higher value; further: % of control where 0% means no effect
Outline: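 Cells plated at 2,000/well and held overnight at 37 C, 5% CO2, then compound added by pin tool for 6 hr; after PathHunter detection reagent and 60 min at room temperature, chemiluminescence from enzyme complementation was read.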

[31] = qHTS assay for small molecule agonists of the antioxidant response element (ARE) signaling pathway measured by Nrf2-dependant transcriptional activity (AID 720636; active means well fitted curve in the direction sought with a large enough effect in the repeat runs; an effect the other way counts as inactive or inconclusive; further: % of control where 0% means no effect)
Outline: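 Nrf2-dependent transcription read as ONE-Glo luciferase signal from ARE-luc HepG2 reporter cells after 16 hr compound treatment at 37 C, 5% CO2, in assay medium with 1% dialyzed FBS.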

[32] = qHTS assay for small molecule agonists of the antioxidant response element (ARE) signaling pathway measured by Nrf2-dependant transcriptional activity - cell viability counter screen (AID 720653; active means well fitted curve in the direction sought with a large enough effect in the repeat runs; an effect the other way counts as inactive or inconclusive; further: on the % scale 0 is the no-effect control and ±100 the full control effect); conditions: ARE-bla HepG2 viability, CellTiter-Glo ATP luminescence, 16 h; stronger effect = lower value
Outline: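 ARE-bla HepG2 cells (2,000/well) rested 5 hrs at 37C/5% CO2, then exposed to compounds in DMSO for 16 hrs. Viability was read in the same wells as intracellular ATP by luminescence, 30 min at room temperature after reagent addition.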

[33] = qHTS assay for cell viability of HEK293 cells (AID 743288); conditions: ATP luminescence (CellTiter-Glo), 18 h; max response: stronger effect = lower value; further: on the % scale 0 is the no-effect control and ±100 the full control effect; nearly all actives have a fitted effect of over 50% in size
Outline: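 Quantitative high-throughput screen: compounds were pinned onto parental HEK293 cells (2,000 per well) after a minimum 5 h settling at 37 C, incubated 18 h at 37 C, and intracellular ATP measured by luciferase luminescence.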

[34] = qHTS assay for cell viability of the p53RE-bla HCT-116 cell line (AID 743292); further: on the % scale 0 is the no-effect control and ±100 the full control effect; nearly all actives have a fitted effect of over 55% in size
Outline: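 ATP-based luminescent viability (CellTiter-Glo, 30 min RT) after 16 h compound treatment at 37 C of p53RE-bla HCT-116 cells, seeded at 4,000 cells/well and rested 5 h before dosing.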

[35] = target: Nuclear receptor subfamily 1 group I member 2 (Rattus norvegicus) (UniProt Q9R1A7); assay: qHTS assay for small molecule activators of the rat pregnane X receptor (rPXR) signaling pathway (AID 651751; call rule not given here; further: 0% is about no effect); conditions: rPXR reporter cells, luciferase (One-Glo), 24 h
Nuclear receptor subfamily 1 group I member 2 (Rattus norvegicus), sequence (Q9R1A7 whole entry, looked up): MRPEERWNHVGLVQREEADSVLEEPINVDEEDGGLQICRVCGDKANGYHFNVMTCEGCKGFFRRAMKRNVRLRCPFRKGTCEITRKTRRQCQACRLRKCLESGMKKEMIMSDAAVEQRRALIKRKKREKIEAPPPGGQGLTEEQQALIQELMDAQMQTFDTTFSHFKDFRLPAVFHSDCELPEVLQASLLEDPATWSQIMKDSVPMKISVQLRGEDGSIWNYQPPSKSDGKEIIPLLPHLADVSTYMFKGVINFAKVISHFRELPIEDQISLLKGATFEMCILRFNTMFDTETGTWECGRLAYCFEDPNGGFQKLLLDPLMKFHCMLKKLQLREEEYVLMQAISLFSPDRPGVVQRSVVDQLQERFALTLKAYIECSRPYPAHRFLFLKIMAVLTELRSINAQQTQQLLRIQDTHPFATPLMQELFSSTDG

Vitamin D3 receptor (Homo sapiens), sequence (P11473 whole entry, looked up): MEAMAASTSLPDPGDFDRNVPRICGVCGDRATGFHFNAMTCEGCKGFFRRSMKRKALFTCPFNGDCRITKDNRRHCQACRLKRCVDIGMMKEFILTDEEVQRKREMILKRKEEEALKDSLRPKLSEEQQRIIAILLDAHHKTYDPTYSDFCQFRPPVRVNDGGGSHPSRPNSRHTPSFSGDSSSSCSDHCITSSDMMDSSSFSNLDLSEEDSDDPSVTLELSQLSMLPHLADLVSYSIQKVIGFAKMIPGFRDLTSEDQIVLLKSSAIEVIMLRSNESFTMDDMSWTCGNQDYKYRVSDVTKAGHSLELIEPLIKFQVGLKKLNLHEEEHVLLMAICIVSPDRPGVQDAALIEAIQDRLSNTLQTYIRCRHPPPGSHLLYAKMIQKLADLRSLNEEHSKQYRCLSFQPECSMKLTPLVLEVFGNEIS
Peroxisome proliferator-activated receptor delta (Homo sapiens), sequence (Q03181 whole entry, looked up): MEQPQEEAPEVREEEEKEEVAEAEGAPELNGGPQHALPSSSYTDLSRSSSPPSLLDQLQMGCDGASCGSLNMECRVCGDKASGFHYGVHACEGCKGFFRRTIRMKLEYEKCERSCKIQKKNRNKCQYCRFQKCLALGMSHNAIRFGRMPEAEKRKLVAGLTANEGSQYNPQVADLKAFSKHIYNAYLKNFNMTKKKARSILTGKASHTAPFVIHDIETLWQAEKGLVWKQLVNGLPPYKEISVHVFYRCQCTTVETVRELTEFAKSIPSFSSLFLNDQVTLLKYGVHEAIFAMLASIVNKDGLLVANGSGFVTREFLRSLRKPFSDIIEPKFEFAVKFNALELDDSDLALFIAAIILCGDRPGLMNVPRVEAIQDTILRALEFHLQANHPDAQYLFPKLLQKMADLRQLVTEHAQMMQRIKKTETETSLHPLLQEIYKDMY
Thyroid hormone receptor beta (Homo sapiens), sequence (P10828 whole entry, looked up): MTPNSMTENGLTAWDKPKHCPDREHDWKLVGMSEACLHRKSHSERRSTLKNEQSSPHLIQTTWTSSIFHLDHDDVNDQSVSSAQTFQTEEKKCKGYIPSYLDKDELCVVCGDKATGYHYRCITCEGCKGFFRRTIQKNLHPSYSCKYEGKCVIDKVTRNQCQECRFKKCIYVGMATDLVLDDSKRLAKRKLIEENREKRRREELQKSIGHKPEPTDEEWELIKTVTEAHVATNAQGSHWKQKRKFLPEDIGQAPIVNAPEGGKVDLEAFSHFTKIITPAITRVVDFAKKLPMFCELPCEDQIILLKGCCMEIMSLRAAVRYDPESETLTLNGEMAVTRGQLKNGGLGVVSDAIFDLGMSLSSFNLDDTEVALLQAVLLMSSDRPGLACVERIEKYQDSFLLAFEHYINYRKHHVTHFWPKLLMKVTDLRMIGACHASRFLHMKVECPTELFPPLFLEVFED
M-phase phosphoprotein 8 (Homo sapiens), sequence (Q99549 whole entry, looked up): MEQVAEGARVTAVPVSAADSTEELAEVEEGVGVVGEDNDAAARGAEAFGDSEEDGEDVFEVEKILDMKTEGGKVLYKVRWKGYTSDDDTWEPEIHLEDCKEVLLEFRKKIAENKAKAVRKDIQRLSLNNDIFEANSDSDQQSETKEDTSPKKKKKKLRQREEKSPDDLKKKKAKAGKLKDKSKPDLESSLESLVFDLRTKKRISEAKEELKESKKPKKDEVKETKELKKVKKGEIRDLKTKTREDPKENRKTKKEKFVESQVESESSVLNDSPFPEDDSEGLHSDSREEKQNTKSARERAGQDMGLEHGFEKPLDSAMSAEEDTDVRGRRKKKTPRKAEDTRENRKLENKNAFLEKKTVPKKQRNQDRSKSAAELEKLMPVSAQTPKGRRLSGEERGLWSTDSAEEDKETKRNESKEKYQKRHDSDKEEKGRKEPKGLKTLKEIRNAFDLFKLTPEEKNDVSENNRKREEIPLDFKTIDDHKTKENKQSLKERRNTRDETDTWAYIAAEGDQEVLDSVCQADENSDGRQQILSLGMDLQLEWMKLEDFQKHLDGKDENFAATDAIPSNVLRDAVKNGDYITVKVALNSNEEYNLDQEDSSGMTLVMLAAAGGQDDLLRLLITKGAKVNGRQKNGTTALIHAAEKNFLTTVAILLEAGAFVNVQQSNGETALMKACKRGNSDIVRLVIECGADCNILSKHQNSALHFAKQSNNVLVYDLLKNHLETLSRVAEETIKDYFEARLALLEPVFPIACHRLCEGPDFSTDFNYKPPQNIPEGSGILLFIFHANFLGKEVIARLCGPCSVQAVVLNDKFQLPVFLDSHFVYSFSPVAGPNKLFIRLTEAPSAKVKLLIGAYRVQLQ
Galactokinase (Homo sapiens), sequence (P51570 whole entry, looked up): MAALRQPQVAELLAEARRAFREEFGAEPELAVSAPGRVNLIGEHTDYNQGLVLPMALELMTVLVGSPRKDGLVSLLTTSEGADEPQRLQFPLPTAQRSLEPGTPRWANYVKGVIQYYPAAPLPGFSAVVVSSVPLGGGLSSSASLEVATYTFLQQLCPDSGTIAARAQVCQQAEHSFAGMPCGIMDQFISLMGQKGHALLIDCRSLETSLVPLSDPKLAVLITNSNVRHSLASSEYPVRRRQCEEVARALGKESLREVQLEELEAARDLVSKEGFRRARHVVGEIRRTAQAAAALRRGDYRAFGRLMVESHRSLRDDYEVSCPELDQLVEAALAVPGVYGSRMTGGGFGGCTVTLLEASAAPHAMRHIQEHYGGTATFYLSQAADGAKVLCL
Transient receptor potential cation channel subfamily V member 1 (Homo sapiens), sequence (Q8NER1 whole entry, looked up): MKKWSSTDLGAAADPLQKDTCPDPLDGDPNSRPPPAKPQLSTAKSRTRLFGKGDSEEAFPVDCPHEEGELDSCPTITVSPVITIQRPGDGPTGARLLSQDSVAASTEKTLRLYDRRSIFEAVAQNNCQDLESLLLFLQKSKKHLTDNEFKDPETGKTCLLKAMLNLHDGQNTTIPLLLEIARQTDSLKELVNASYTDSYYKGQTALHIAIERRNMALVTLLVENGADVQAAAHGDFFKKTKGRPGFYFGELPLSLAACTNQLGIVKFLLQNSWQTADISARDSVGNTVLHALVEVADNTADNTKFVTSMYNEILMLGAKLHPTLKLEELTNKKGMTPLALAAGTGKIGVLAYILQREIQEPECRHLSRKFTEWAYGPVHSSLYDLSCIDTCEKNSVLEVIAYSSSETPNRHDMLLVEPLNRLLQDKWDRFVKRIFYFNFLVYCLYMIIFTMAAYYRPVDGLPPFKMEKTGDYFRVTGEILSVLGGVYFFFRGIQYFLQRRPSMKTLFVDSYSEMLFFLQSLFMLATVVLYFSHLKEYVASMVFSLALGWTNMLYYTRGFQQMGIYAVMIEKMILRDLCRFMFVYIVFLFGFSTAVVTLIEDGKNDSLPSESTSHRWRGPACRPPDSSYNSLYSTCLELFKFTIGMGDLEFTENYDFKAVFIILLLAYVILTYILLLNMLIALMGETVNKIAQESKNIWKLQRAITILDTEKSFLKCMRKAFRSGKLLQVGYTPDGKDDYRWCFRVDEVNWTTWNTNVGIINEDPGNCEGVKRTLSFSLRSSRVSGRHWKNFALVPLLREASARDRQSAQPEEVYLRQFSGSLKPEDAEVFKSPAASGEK
Glucocorticoid receptor (Homo sapiens), sequence (P04150 whole entry, looked up): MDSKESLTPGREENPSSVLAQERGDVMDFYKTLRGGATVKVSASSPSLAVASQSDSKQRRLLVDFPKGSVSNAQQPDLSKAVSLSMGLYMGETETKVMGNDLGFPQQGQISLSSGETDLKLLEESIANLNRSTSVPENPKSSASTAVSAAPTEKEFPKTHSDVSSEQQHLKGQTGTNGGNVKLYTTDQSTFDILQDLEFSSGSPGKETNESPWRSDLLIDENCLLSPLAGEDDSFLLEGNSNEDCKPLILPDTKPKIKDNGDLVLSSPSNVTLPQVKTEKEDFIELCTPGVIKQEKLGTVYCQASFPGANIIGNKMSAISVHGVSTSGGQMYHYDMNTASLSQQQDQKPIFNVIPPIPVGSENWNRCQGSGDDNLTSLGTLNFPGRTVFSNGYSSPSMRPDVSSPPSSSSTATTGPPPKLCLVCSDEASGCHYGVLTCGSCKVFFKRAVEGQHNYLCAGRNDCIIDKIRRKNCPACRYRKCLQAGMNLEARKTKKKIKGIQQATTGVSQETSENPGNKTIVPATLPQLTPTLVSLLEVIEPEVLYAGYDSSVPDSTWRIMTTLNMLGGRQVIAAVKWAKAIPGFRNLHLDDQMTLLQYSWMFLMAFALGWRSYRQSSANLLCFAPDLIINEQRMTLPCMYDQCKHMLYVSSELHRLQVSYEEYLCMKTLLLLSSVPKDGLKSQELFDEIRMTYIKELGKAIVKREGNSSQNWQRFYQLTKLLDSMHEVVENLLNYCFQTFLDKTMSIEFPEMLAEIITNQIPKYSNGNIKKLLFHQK
Ferritin light chain (Equus caballus), sequence (P02791 2-175 limits assumed): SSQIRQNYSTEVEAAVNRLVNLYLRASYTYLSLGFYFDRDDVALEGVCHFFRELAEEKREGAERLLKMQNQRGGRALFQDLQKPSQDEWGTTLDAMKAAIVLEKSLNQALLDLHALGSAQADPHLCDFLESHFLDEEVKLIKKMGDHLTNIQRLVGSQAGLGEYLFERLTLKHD

O=C(O)C1C2CCC(O2)C1C(=O)O (stereo not given)
-24.5%: max response [25]
active: Potency [28] 27.3 µM
16.5%: max response [20]
inactive: Potency [1] | outcome [2] | Potency [3] | Potency [4] | Potency [5] | Potency [6] | Potency [7] | outcome [8] | outcome [9] | Potency [10] | Potency [11] | Potency [12] | Potency [13] | outcome [14] | outcome [15] | outcome [16] | outcome [17] | activation [18] -13.9% | outcome [19] | Potency [21] | outcome [22] | outcome [23] | outcome [24] | max response [26] -26.2% | activity change % (negative = inhibition) [27] -12% | activation [29] 4.04% | max response [30] -0.146% | outcome [31] | max response [32] -12.2% | max response [33] -14.9% | Potency [34] | max response [35] 4.79%
